About 9,300 (1.5%) of roughly 640,000 compounds were called active. Cut-off read from the data, not from the text of the source: active = inhibition above about 32%; inactive = the rest. The list comes from a sample in which actives are over-represented; it also holds similar structures and randomly drawn compounds.
Experiment: TEAD-YAP interaction inhibition, primary screen, TEAD-YAP interaction inhibitor project, luminescence, HEK-TIYL cells (AID 1259422);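 note: 0% = median of test compound wells and 100% = reference inhibitor wells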
Settings: TEAD-Gal4/YAP UAS-luciferase luminescence, at 9.12 µM, stronger effect = higher value

| SMILES | inhibition |
| --- | --- |
| O=C(NC1CCCC1)c1ccc(N2CCC(NCCc3ccco3)CC2)cc1 | -1.18% (inactive) |
| Cc1ccccc1C(=O)NCC1(c2cccs2)CC1 | -38.7% (inactive) |
| COc1cc(Nc2cc(C)nc(Nc3nc4ccccc4n3C)n2)cc(OC)c1OC | 1.6% (inactive) |
| N#Cc1c(NC(=O)c2cc3ccccc3c(=O)o2)sc2c1CCCCC2 | 4.91% (inactive) |
| COc1ccc(-c2cn3cc(C(=O)O)ccc3n2)cc1 | 15.8% (inactive) |
| CCCN1CCc2nc(NC(=O)COc3ccc(Cl)cc3Cl)sc2C1 | 45% (active) |
| O=C(Nc1cccc(O)c1)c1ccc(C(=O)c2ccccc2)o1 | 56.8% (active) |
| Nc1ccc2c(c1)C(=O)C(=O)c1cc(N)ccc1-2 | 99% (active) |
| OCCNCCCOc1ccc(I)cc1 | 15.9% (inactive) |
| Cc1cc(C)c(OCC(O)Cn2c(C)nc3ccccc32)c(C)c1 (stereo not drawn) | 35.1% (active) |
| CCCCCCc1cc2cc(-c3cn4c(n3)sc3cc(Cl)ccc34)c(=O)oc2cc1O | -3.76% (inactive) |
| O=[N+]([O-])c1ccc(-c2csnn2)cc1 | -3.36% (inactive) |
| Cc1ccc2oc(=O)c3cnn(CC(=O)N4CCN(c5ccccn5)CC4)c3c2c1 | 1.66% (inactive) |
| O=C(Nc1ccc(F)cc1)c1cc(-c2ccncc2)nc2ccccc12 | -1.35% (inactive) |
| N#CCCNc1ncc(-c2ccc(Cl)cc2)cn1 | -8.87% (inactive) |
| O=C(O)C1CCCCC1C(=O)N1CCN(c2nc(-c3ccccc3Cl)c3cc(Br)ccc3n2)CC1 (stereo not drawn) | -2.46% (inactive) |
| Cc1c(Cl)cccc1NC(=O)NNC(=O)C(N)=O | 17% (inactive) |
| FC(F)(F)c1cccc(Nc2nccn3c(-c4ccc(N5CCOCC5)cc4)cnc23)c1 | 9.67% (inactive) |
| COc1ccccc1C(=O)Nc1nc(C)cs1 | 80.1% (active) |
| CCOC(=O)C1=C(C)NC2=C(C(=O)c3ccccc32)C1c1cc(Br)c(OC)c(OC)c1 (stereo not drawn) | 57.2% (active) |

| SMILES | inhibition |
| --- | --- |
| CCOc1ccc(NC(=O)c2ccc(C#N)cc2F)cc1 | -9.3% (inactive) |
| COc1ccc(S(=O)(=O)Oc2ccc(C=O)cc2)cc1 | 12.9% (inactive) |
| CC1=NN(c2ccccc2)C(=O)C1/C=C1\SC(=O)NC1=O (stereo not drawn) | 13.7% (inactive) |
| COC(=O)c1c(C)oc2ccc(NS(=O)(=O)c3cccc4cccnc34)cc12 | 28.9% (inactive) |
| COc1ccc2oc(=O)c(-c3csc(NC(=O)c4ccccc4)n3)cc2c1 | 1.86% (inactive) |
| Cc1cccc2nc(CNC(=O)CCCn3nnnc3CN3CCC(C)CC3)cn12 | 3.48% (inactive) |
| Cc1cc2nnn(C[C@@H](C)NC(=O)Cc3ccccc3)c2cc1C | -20.1% (inactive) |
| Cc1cc(OC2CCN(C(=O)c3ccc4[nH]ncc4c3)CC2)ncc1Cl | 6.71% (inactive) |
| COC(=O)C1=C(C)N(C)C(=O)/C1=C\c1cc(C)n(-c2ccc(Br)cc2)c1C | -6.34% (inactive) |
| CN(C)CCCn1c(-c2ccc(Cl)cc2)csc1=Nc1ccccc1 | 5.26% (inactive) |
| O=C(N/N=C/c1cc(Br)ccc1O)c1cc(Br)ccc1O | -12% (inactive) |
| COc1ccccc1-n1cnc2cc(NC(=O)c3ccccc3)ccc21 | 38% (active) |
| CCc1ccc(OCC(=O)NCc2ccncc2)c(Br)c1 | -4.34% (inactive) |
| COc1ccc(NC(=O)c2ccco2)cc1NC(=O)c1ccc(-c2ccccc2[N+](=O)[O-])o1 | 34.4% (active) |
| Cc1nc2sccn2c1C(=O)NCc1cccc(Cl)c1 | 12.9% (inactive) |
| O=C(NCc1nc(-c2ccccc2)no1)c1ccccc1I | 7.97% (inactive) |
| CCc1nc(SCC(=O)Nc2nc(C)c(C)s2)c2ccccc2n1 | 5.48% (inactive) |
| Cc1c(C(=O)N2CCN(Cc3ccc4c(c3)OCO4)CC2)sc2ncn(CC(=O)Nc3cccc(C(F)(F)F)c3)c(=O)c12 | -1.1% (inactive) |
| COc1cccc(OCC(=O)N2CCC3(CC2)OCc2ccccc2O3)c1 | -8.9% (inactive) |
| CCOC(=O)CC1NCC2c3ccccc3CCN2C1=O (stereo not drawn) | 2.64% (inactive) |

| SMILES | inhibition |
| --- | --- |
| Cc1cccc(Cc2cnc(NC(=O)COc3cccc(C)c3)s2)c1 | 5.87% (inactive) |
| c1ccc(N2CCN(c3nc(NCc4nc5ccccc5[nH]4)c4ncn(-c5ccsc5)c4n3)CC2)nc1 | 68% (active) |
| Cc1csc(NC(=O)c2ccc(I)cc2)n1 | -17.9% (inactive) |
| CCOc1ccc(-n2cc(-c3ccccc3)c3c(N4CCCC(C)C4)ncnc32)cc1 (stereo not drawn) | -7.09% (inactive) |
| OCCNc1ncnc2c1cnn2-c1ccccc1 | -28.4% (inactive) |
| CCC(C)c1ccc(OCC(=O)NCc2ccco2)cc1 (stereo not drawn) | -13.8% (inactive) |
| CCOc1ccc(-c2c(C#N)c(N)nc(OC)c2C#N)cc1 | -17.1% (inactive) |
| O=C(CCCn1nnc(-c2ccccc2F)n1)c1ccc(O)cc1 | -5.05% (inactive) |
| CNC(=O)c1ccccc1Nc1cc(Nc2ccc(C(=O)N(C)C)cc2)ncc1C(F)(F)F | 77.1% (active) |
| Clc1cc2nc3[nH]c4ccccc4c3nc2cc1Cl | -25.4% (inactive) |
| COCCNC(=O)c1ccc2c(c1)N=C(C)c1cc(C)ccc1S2 | 67.6% (active) |
| CC(=O)Oc1ccc(/C=C2\N=C(c3ccccc3F)OC2=O)cc1 | -4.17% (inactive) |
| NC(=O)c1cc(NC(=O)C(F)(F)F)cc(C(N)=O)c1 | -9.16% (inactive) |
| COc1ccc(NC(=O)c2ccc([N+](=O)[O-])o2)cc1OC | 5.63% (inactive) |
| COc1ccc(NC(=O)/C(=C\c2ccc3c(c2)OCO3)NC(=O)c2ccccc2Cl)c(OC)c1 | 21.2% (inactive) |
| CCN1CCCC1CNC(=O)CSCc1nc(-c2ccccc2F)oc1C (stereo not drawn) | -9.37% (inactive) |
| CCc1ccc(NC(=O)CSC2=C(C#N)C(c3ccco3)C(C(=O)Nc3ccc(Cl)cc3)=C(C)N2)cc1 (stereo not drawn) | 26.3% (inactive) |
| CCCS(=O)(=O)N1CCCc2ccc(NC(=O)CC(C)C)cc21 | 3.52% (inactive) |

— PubChem BioAssay AID1259422 (The Scripps Research Institute Molecular Screening Center, 2018)
